± gives the standard deviation. In all, about 5,500 sequences were measured (“pre-steady-state target cleavage rate”: median about 0.1, highest 2% from about 0.64 on). Only a selection was taken, and the highest values are over-represented in it overall.

This assay relates to MIWI (PIWIL1) piRISC loaded with piRNA #2 (30 nt). Kind of assay: pre-steady-state target cleavage rate (min^-1); MIWI and MILI are mouse PIWI proteins and EfPiwi is from a freshwater sponge; tags in brackets are library labels; higher = faster piRNA-guided slicing of the target. To be noted: guide: piRNA #2 5'p-UUAGGUAACCCAGUAGAUCCAGAGGAAUUC; auxiliary factor: 500 nM mouse GTSF1. Here is the method:
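Cleave-'n-Seq: a library of target RNAs (target site embedded in constant flanks, ACAGCATTCCGCGTTAGTGATATCCG... 5' flank; DNA-blocked outside the site) at 0.1 nM was incubated with 1 nM active mouse MILI or MIWI piRISC (synthetic 5'-monophosphorylated piRNA guide) with or without 500 nM mouse GTSF1 at 33 °C for 1 min to 16 h. Uncleaved targets were sequenced and normalised to non-target controls, and the pooled three trials were fitted to a burst-and-steady-state model to give the pre-steady-state cleavage rate (min^-1; k3 is constrained to at most 1e-4). Sequence is the target site only; target names encode pairing extent (gX:gY) and contiguous / 1-mismatch / 2-mismatch / bulge geometry. Fits with R² ≤ 0 are excluded.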
In the case of CUUUUCCUCUGGAUCUACUGCGUAACCUAA, the “pre-steady-state target cleavage rate” value came to 0.174 ± 0.032. Consider CUUAAGGUCUGCAUCUAGUGGGUUACCUAA, for which the “pre-steady-state target cleavage rate” value turned out to be 0.0327 ± 0.0059. Consider CUUAAGGUCUGGAACUACUGGCUUACCUAA, for which the “pre-steady-state target cleavage rate” value stood at 0.027 ± 0.022.

For “CUUAUCCUCUGGAUCUACUGGGUUACCUAA [g2:g26:cont:t1A]”, the “pre-steady-state target cleavage rate” value was determined as 0.414 ± 0.063.

On to GUAUUCCUCUGGUUCUACUGGGUUACCUAA, for which the “pre-steady-state target cleavage rate” value came out at 0.0955 ± 0.034. In the case of GAAUUCCUCAGGAUCUACUGCGUUACCUAA, the “pre-steady-state target cleavage rate” value is 0.518 ± 0.048.

With CUUAUCCUCUGGAUCUACAGGGUUUCCUAA, the “pre-steady-state target cleavage rate” value was 0.119 ± 0.02. With CUUAAGGUGAGGAUCUACUGGGUUACCUAA, the “pre-steady-state target cleavage rate” value was 0.0307 ± 0.01. As for GAAUUCCUCUCGAUCUACUCGGUUACCUAA, the “pre-steady-state target cleavage rate” value was found to be 0.123 ± 0.018. For the sequence CAAUUCCUCAGGAUCUUCUGGGUUACCUAA, the “pre-steady-state target cleavage rate” value was found to be 0.485 ± 0.058.

With GAAUUCCUCUGAUCUACUGGGUUACCUAA, the “pre-steady-state target cleavage rate” value came to 0.454 ± 0.062. Consider CAAUUCCUCUGGAUCCUACUGGGUUACCUAA, for which the “pre-steady-state target cleavage rate” value came out at 0.29 ± 0.055. Take CUAUUCCUCUGGAUCUACUGGGUUACCAUA: the “pre-steady-state target cleavage rate” value was found to be 0.413 ± 0.054. Under GAAUACCUCUGGAUCUACUGGGUUACGUAA stands 0.609 ± 0.038; under CAAUUCCUCUGGAUCUACUGGUUACCUAA, 0.19 ± 0.046.

Turning to CAAUUCCUCUGGAUCUUCUGGGUUACCUAA, the “pre-steady-state target cleavage rate” value worked out at 0.49 ± 0.065.

CAUUUCCUCUGGUUCUACUGGGUUACCUAA: the “pre-steady-state target cleavage rate” value stood at 0.772 ± 0.046. With CAAUACCUCUGGAUCUACUGGGUUACGUAA the figure was 0.567 ± 0.059. For CUUUUCCUCUCGAUCUACUGGGUUACCAAA, the “pre-steady-state target cleavage rate” value came out at 0.64 ± 0.048. For CUUUUCCUCUGGAUCUAGAGGGUUACCUAA, the “pre-steady-state target cleavage rate” value was 0.022 ± 0.0052. In the case of CUAUGCCUCUGGAUCUACUGGGUUACCUAA, the “pre-steady-state target cleavage rate” value stood at 0.275 ± 0.037. For the sequence CAAUUCCUCAGGAUCUACUGCGUUACCUAA, the “pre-steady-state target cleavage rate” value was 0.674 ± 0.071.

Turning to GAAUUCCUCUGGCAUCUACUGGGUUACCUAA, the “pre-steady-state target cleavage rate” value amounted to 0.667 ± 0.17. Turning to CUUAUCCUCUGGUUCUACUGGGUUACCUAA, the “pre-steady-state target cleavage rate” value amounted to 0.607 ± 0.047. On to CAAUUCCUCUGGAUCUACUGAGUUACCUAA, for which the “pre-steady-state target cleavage rate” value was determined as 0.869 ± 0.075. Take CUUAAGGACUGGAUCUACUGGGUUACCGUAA: the “pre-steady-state target cleavage rate” value worked out at 0.0402 ± 0.032.

In the case of CUAUUCCUCUGGAUGUACUGGGUUACCUUA, the “pre-steady-state target cleavage rate” value turned out to be 0.403 ± 0.043. For CUUUUCCUCAGGAUCUACUGCGUUACCUAA, the “pre-steady-state target cleavage rate” value came to 0.524 ± 0.062. For CUAUUCCUCUGGAUCUACUGGGUUACAUAA, the “pre-steady-state target cleavage rate” value is 0.739 ± 0.051. Regarding CUUUUCCUCUCCAUCUACUGGGUUACCUAA, the “pre-steady-state target cleavage rate” value amounted to 0.554 ± 0.044.

As for CUUAACCUCUGGAUCUAGUGGGUUACCAAA, the “pre-steady-state target cleavage rate” value amounted to 0.0597 ± 0.0073. Under CUUAAGGACAGGAUCUACUGCGUUACCUAA stands 0.0331 ± 0.017.

On to CUUAACCUCUCGAUGUACUGGGUUACCUAA, for which the “pre-steady-state target cleavage rate” value turned out to be 0.421 ± 0.029. Consider GAAUUCCUCUGGAACUACUGGGUUACCAAA, for which the “pre-steady-state target cleavage rate” value was 0.233 ± 0.056. CAAUUCCUCUCGGAUCUACUGGGUUACCUAA: the “pre-steady-state target cleavage rate” value worked out at 0.506 ± 0.065. With CUAUUCCUCACGAUCUACUGGGUUACCUAA, the “pre-steady-state target cleavage rate” value came out at 0.659 ± 0.042. Regarding GAAUUCCUCUGGAUCUACUGGGUUACCAUA, the “pre-steady-state target cleavage rate” value came out at 0.364 ± 0.05. CUUAAGCUCUGCAUCUACUGGGUUAGCUAA: the “pre-steady-state target cleavage rate” value was 0.182 ± 0.027. Take CUAUUCCUCAGGAUCUACUGGGUUACGUAA: the “pre-steady-state target cleavage rate” value was 0.499 ± 0.073. Consider CUUAUCCUCUGCAUCUACUGCGUUACCUAA, for which the “pre-steady-state target cleavage rate” value was 0.377 ± 0.032. On to CAAUUCCUCUGGAACUACUGGGUUUCCUAA, for which the “pre-steady-state target cleavage rate” value was 0.348 ± 0.1. Regarding GAAUUCCUCUGGCUCUACUGGGUUACCUAA, the “pre-steady-state target cleavage rate” value was found to be 0.586 ± 0.038.

Take CUAUUCCUCUCGAUCUACUGGGUUACCUAA: the “pre-steady-state target cleavage rate” value was 0.734 ± 0.063. Under GAAUUCCUCUAGGAUCUACUGGGUUACCUAA stands 0.348 ± 0.074; under CUAUUCCUCUGGAUACUACUGGGUUACCUAA, 0.422 ± 0.056. For the sequence CAAUUCGUCUGGAUCUACUGCGUUACCUAA, the “pre-steady-state target cleavage rate” value came to 0.376 ± 0.044. As to CUAUUCCACUCGAUCUACUGGGUUACCUAA, the “pre-steady-state target cleavage rate” value came to 0.703 ± 0.037. As to CAAUUCCUCUGGAUUACUGGGUUACCUAA, the “pre-steady-state target cleavage rate” value stood at 0.692 ± 0.054. For the sequence CAAUUCCUCUGGAACUACUGGGUUACGUAA, the “pre-steady-state target cleavage rate” value was 0.517 ± 0.048. Consider CAAUUCCUCUGGAUCUACUGGGUUACGUAA, for which the “pre-steady-state target cleavage rate” value came to 0.598 ± 0.065. Consider CUUAACCUCUGGAUCUACUGGGUUACCGUAA, for which the “pre-steady-state target cleavage rate” value amounted to 0.155 ± 0.019. Turning to CAAUUCCUCUGGAUCUACAGGGUUUCCUAA, the “pre-steady-state target cleavage rate” value was 0.178 ± 0.026. As to GAAUUCCUGUGGAUCUACUGCGUUACCUAA, the “pre-steady-state target cleavage rate” value came to 0.362 ± 0.053.

As for CAUUUCCUCUGGAACUACUGGGUUACCUAA, the “pre-steady-state target cleavage rate” value came to 0.612 ± 0.044. With CAAUUCCUCUGGUUCUACUCGGUUACCUAA the figure was 0.167 ± 0.014. Turning to CUUAUCCUCUCGAUCUACUGGGUUACCUUA, the “pre-steady-state target cleavage rate” value came out at 0.436 ± 0.032. As to GAAUUCCUCUGGAUUCUACUGGGUUACCUAA, the “pre-steady-state target cleavage rate” value amounted to 0.224 ± 0.036. CUUAUCCUCUCGAUCAACUGGGUUACCUAA: the “pre-steady-state target cleavage rate” value was 0.508 ± 0.033. Regarding CAAUUCCUCUGCAUCUACUGGGUUACCUAA, the “pre-steady-state target cleavage rate” value turned out to be 0.57 ± 0.049. As for “CUUUUCCUCUGGAUCUACUGGGUUACCUAA [g2:g27:cont:t1A]”, the “pre-steady-state target cleavage rate” value is 0.408 ± 0.057. For CUAUUCCUCUCCAUCUACUGGGUUACCUAA, the “pre-steady-state target cleavage rate” value stood at 0.647 ± 0.051. Under CUUAAGGAGUGGAUCAACUGGGUUACGUAA stands 0.053 ± 0.014; under GAAUUCCUCUGGAACUACUGGGUUACGUAA, 0.657 ± 0.04.

As to GAAUUCCUCUGGUUCUACUGGGUUACGUAA, the “pre-steady-state target cleavage rate” value was determined as 0.618 ± 0.035.

Take CUUAAGGAGAGGAUCUACUGGGUUAACCUAA: the “pre-steady-state target cleavage rate” value amounted to 0.00722 ± 0.0036.

As for GAAUUCCUCUGGAUGUACAGGGUUACCUAA, the “pre-steady-state target cleavage rate” value is 0.413 ± 0.029. Take GAAUUCCUCUCGAUGUACUGGGUUACCUAA: the “pre-steady-state target cleavage rate” value was 0.645 ± 0.052. With CAAUUCCUCUCGAUCUACUGGGUUACCUAA, the “pre-steady-state target cleavage rate” value came to 0.822 ± 0.063.

With GAAUUCCUCUGGAUCUUCUGGGAUACCUAA, the “pre-steady-state target cleavage rate” value stood at 0.108 ± 0.018. Consider CUAUUCCUCCGGAUCUACUGGGUUACCUAA, for which the “pre-steady-state target cleavage rate” value turned out to be 0.697 ± 0.12. On to CUUUUCCUCUCGAUCUACUGGCUUACCUAA, for which the “pre-steady-state target cleavage rate” value was 0.201 ± 0.016. Consider GAAUUCCUCUGGAUCUAGUGGGAUACCUAA, for which the “pre-steady-state target cleavage rate” value turned out to be 0.0616 ± 0.011. Regarding CUUAUCCUCUCGAUGUACUGGGUUACCUAA, the “pre-steady-state target cleavage rate” value was found to be 0.498 ± 0.03. Under CAAUUCCUCAGGUUCUACUGGGUUACCUAA stands 0.709 ± 0.054.

(Values after the supplement of paper PMC10338343.)
